In the library only some 1.5% were active in any assay of this set; here they are far more common.
WRN inhibitor = qHTS for Inhibitors of WRN Helicase; Potency, µM (doses to about 114 µM), without a hit: at the highest dose activity change, negative = inhibition, usual class: inhibitors; AID 651768, 2012; WRN helicase unwinding, fluorescent forked duplex, kinetic; 360,000 tested, 0.46% active; also: potency is read from the fitted curve at half-maximal effect; % is scaled to controls: 0 for no effect and ±100 for the full control effect; nearly all actives have a fitted effect of over 55% in size
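Kinetic fluorescence helicase assay: unwinding of a quenched forked DNA duplex (100 nM final) with 2 mM ATP final raises red fluorescence (525/598 nm). Compounds sat 15 min at room temperature with 20 nM WRN beforehand.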
TDP1 block = qHTS Assay for Inhibitors of Tyrosyl-DNA Phosphodiesterase (TDP1); 350,000 tested, 0.28% active; Potency, µM (series often up to 130 µM), for the others: at the highest dose activity change, negative = inhibition, actives largely listed as inhibitors; recombinant TDP1, AlphaScreen DNA substrate cleavage; AID 485290, 2010; also: potency is read from the fitted curve at half-maximal effect; % is scaled to controls: 0 for no effect and ±100 for the full control effect; nearly all actives have a fitted effect of over 40% in size
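Steps: enzyme plus compound, 15 min RT; add biotin/phosphotyrosine-FITC oligonucleotide (15 nM final), react 5 min; add donor/acceptor beads (10 ug/ml final), 10 min; read AlphaScreen. Tdp1 at 1 nM final.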
PI5P4K alpha inh = qHTS for Inhibitors of phosphatidylinositol 5-phosphate 4-kinase (PI5P4K); Phosphatidylinositol 5-phosphate 4-kinase type-2 alpha (Homo sapiens), P48426; PI5P4Kalpha enzyme, ADP-Glo luminescence, 60 min; stronger effect = lower value; 330,000 tested, 1.2% active; max response, %; AID 652105, 2013; active = max response of -50% or lower; inconclusive = between -30% and -50%; inactive = -30% or higher; also: value at the top dose of about 77 µM; % is scaled to controls: 0 for no effect and ±100 for the full control effect
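ADP-Glo luminescence end-point read after a 60 min room-temperature kinase reaction of PI5P4Kalpha plus substrate, initiated with ATP at 5 microM final. Buffer: 0.038 M HEPES pH 7.4, EGTA, 0.1% CHAPS, 5% DMSO.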
FEN1 inhibitor = qHTS Assay for the Inhibitors of Human Flap endonuclease 1 (FEN1). AID 588795, 2011. Potency, µM (titrated, usually from 114 µM), inactives show at the highest dose activity change, negative = inhibition, usual class: inhibitors. P39748. 390,000 tested, 0.35% active. Recombinant FEN1 flap cleavage, fluorescence, 15 min; also: potency is read from the fitted curve at half-maximal effect; % is scaled to controls: 0 for no effect and ±100 for the full control effect; nearly all actives have a fitted effect of over 65% in size
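Enzyme 10 nM, 15 min RT preincubation with compound; start with substrate 50 nM final; reads at 0 and 15 min; qHTS titration, four-parameter Hill fit.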
PGK inhibitor = qHTS Assay to Find Inhibitors of Phosphoglycerate Kinase. Phosphoglycerate kinase, glycosomal (Trypanosoma brucei brucei), P07378. PGK/GAPDH coupled, Kinase-Glo luminescence, 60 min. Potency, µM (titrated, usually from 57.5 µM), for the others: at the highest dose activity change, negative = inhibition, most hits filed as inhibitors. 380,000 tested, 0.043% active; also: potency is read from the fitted curve at half-maximal effect; % is scaled to controls: 0 for no effect and ±100 for the full control effect; nearly all actives have a fitted effect of over 60% in size
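Luminescent ATP detection (Kinase-Glo Plus) follows a 60-minute room-temperature incubation, with wells lacking PGK as controls. Buffer: 100 mM TEA (pH 7.6), 5 mM MgCl2, 0.01% Tween-20. Coupling enzyme GAPDH (100 nM final) supplies unstable 1,3-BPG in-well.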
Tb PFK inh-1 = qHTS Assay to Find Inhibitors of T. brucei phosphofructokinase; Potency, µM (top dose mostly 57.5 µM), for inactives: at the top dose activity, negative = inhibition, most hits filed as inhibitors; T. brucei PFK, ADP-Glo luminescence; ATP-dependent 6-phosphofructokinase (Trypanosoma brucei brucei), O15648; 330,000 tested, 0.17% active;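 also: potency is read from the fitted curve at half-maximal effect; 0% = uninhibited 1x PFK enzyme wells and -100% = no-enzyme wells; nearly all actives have a fitted effect of over 60% in size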
Target sequence (O15648 whole entry, looked up): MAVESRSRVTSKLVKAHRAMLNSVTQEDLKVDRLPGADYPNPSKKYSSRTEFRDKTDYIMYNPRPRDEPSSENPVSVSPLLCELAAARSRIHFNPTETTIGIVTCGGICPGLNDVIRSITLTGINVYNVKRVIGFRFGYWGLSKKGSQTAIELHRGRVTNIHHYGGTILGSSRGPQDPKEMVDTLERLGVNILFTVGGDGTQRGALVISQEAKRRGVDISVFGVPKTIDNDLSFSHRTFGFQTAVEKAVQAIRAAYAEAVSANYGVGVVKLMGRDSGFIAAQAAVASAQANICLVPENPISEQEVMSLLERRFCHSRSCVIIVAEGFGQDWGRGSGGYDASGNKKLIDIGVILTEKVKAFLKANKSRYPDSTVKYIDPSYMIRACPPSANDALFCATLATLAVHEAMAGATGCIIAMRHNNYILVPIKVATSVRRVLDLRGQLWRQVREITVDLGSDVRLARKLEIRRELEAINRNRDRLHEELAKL
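In TEA buffer at pH 8.0 with 5 mM MgCl2, enzyme (1.25 nM) converted F6P (0.5 mM) and ATP (0.1 mM) for 45 min at room temperature. ADP product was read by luciferase luminescence.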
Tb PFK KinaseGlo = Tb PFK orthogonal confirmatory assay using ATP depletion (Kinase-Glo Plus) as an alternative measure of Tb PFK activity: Hit Validation; Tb PFK enzyme, ATP depletion, Kinase-Glo Plus luminescence; shares compounds with Tb PFK inh-1; Potency, µM (highest dose often 57.5 µM), for the others: at the top dose inhibition; 1,100 tested, 47% active; calls by dose curve; also: potency is read from the fitted curve at half-maximal effect; nearly all actives have a fitted effect of over 60% in size
Tb PFK inh-2 = Inhibitors of T. brucei phosphofructokinase: Hit Validation; shares compounds with Tb PFK inh-1; purified T. brucei PFK, ADP-Glo luminescence, 45 min; Potency, µM (top dose mostly 57.5 µM), for inactives: at the top dose activity change, negative = inhibition, hits mostly inhibitors; 1,100 tested, 41% active; AID 504637, 2011;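 also: potency is read from the fitted curve at half-maximal effect; plate controls were full PFK enzyme control for no effect and no enzyme control for full effect; nearly all actives have a fitted effect of over 60% in size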
An asterisk follows results filed as active; i = inactive; ? = inconclusive; . = not tested or not shown; ! = repeats disagree; [ ] = another dose, or the depositor's remark. Unless noted, calls follow the shape of the dose curve; as a rule, active = well fitted curve in the direction sought with a large enough effect; inconclusive = small, poorly fitted or top-dose-only effect, or another doubt; inactive = no such curve, though single readings can be large; an effect the other way counts as inactive or inconclusive.

SMILES	WRN inhibitor	TDP1 block	PI5P4K alpha inh	FEN1 inhibitor	PGK inhibitor	Tb PFK inh-1	Tb PFK KinaseGlo	Tb PFK inh-2
COc1ccc(OC)c(/C=N/NC(=O)CCc2ccc(O)c(O)c2)c1	-24%	3%	-22	-2%	-7%	1.7µM*	?	-29%
CC(C)CON=O	.	5%	.	.	.	.	.	.
CCCCC/C=C\C/C=C\C/C=C\C/C=C\CCCC(=O)N(Cc1ccc(O)c(Cl)c1)Cc1ccc(O)c(Cl)c1	.	-3%	.	.	.	.	.	.
O=C(Nc1n[nH]c(=S)s1)c1ccco1	-8%[11.6 µM]	.	-61*	?	-3%	?	5.4µM*	12µM*
Nc1ccccc1Sc1nc2ccccc2[nH]1	-28%	8%	?	-8%	-5%	?	17µM*	?
Cc1ccc(-c2cn3c(=S)[nH]nc3s2)cc1	15%	3%	-19	2%	i	?	0.67µM*	?
Cc1ccc(NC(=O)c2snnc2C)cc1Cl	-5%	-2%	4	-3%	i	-5%	.	.
Cc1c(Cl)cnc(NC(=O)COC(=O)c2ccc3ncsc3c2)c1Cl	-20%[57.1 µM]	.	-22	-6%	i	?	-35%	?
CC(C)CN1C(=S)SC(C)(C)C1n1oc(=O)n(-c2ccc(Cl)cc2)c1=O (centres undefined)	-24%	6%	.	-10%	.	27µM*	3%	-4%
O=c1ccc(=O)[nH][nH]1	.	2%	.	.	.	.	.	.
O=c1[nH]c(=O)n(-c2ccc(Cl)cc2)c(O)c1C=Nc1ccc(S(=O)(=O)Nc2nccs2)cc1	-6%	-2%	-20	5%	-4%	0%	.	.
N#Cc1ccc(OCC(=O)Nc2cccc(S(=O)(=O)NC3=NCCCCC3)c2)cc1	-27%	-13%	?	4%	-10%	6µM*	3.8µM*	6µM*
CC(C)(C)OOC(=O)c1ccccc1	.	18%	.	.	.	.	.	.
Cc1cc(/C=C2\C(=O)NC(=O)N(c3cccc(F)c3)C2=O)c(C)n1-c1ccc(C(=O)O)c(Cl)c1	-12%[11.6 µM]	.	?	-13%	?	17%	.	.
CCOP(=O)(OCC)C(O)c1ccccc1 (centres undefined)	1%	.	1	16%	7%	-4%	.	.
Nn1c(SCC(=O)Nc2cccnc2Cl)nnc1-c1ccccc1	?	2%	?	-3%	-1%	?	9.5µM*	11µM*
O=C1NC(=O)C(=Cc2cc(Cl)ccc2OCc2ccc(C(=O)O)cc2)C(=O)N1	-9%	.	-71*	?	i	0%	.	.
O=C(COc1ccc(Cl)cc1)Nc1cccc(S(=O)(=O)NC2=NCCCCC2)c1	2%	-7%[0.505 µM]	0	-1%	1%	3µM*	2.7µM*	6µM*
Cc1cc(C)cc(C(=O)OC2C[C@H]3CC[C@@H](C2)N3C)c1 (some centres undefined)	.	10%[56.1 µM]	.	.	.	.	.	.
O=C(CN1CCOCC1)Nc1ncc(Cc2cccc(Cl)c2)s1	4%	-3%	6	12%	.	?	?	?
COC(=O)c1cccc(-n2sc3ccccc3c2=O)c1	0%	1%	-96*	?	i	6.7µM*	?	?
Cc1ccc(N2C(=O)NC(=O)/C(=C\c3cc(C)n(-c4ccc(C(=O)O)cc4)c3C)C2=O)cc1	-4%[11.6 µM]	.	-26	-30%	-8%	4%	.	.
C/C=C(/C)C(=O)OC1CC[C@]2(C)C3CCC4[C@]5(O)CC(O)[C@]6(O)C(CN7CC(C)CCC7[C@]6(C)O)[C@]5(O)C[C@@]42O[C@]13O (some centres undefined)	.	6%	.	.	.	.	.	.
CN(C)c1ccc(/C=C2\CCCN=C2c2cccnc2)cc1	.	12%	.	.	.	.	.	.
O=C(Nc1ccc(Cl)c([N+](=O)[O-])c1)ONC1=NCCCCC1	-4%	2%	13	3%	-1%	?	?	?
SMILES	WRN inhibitor	TDP1 block	PI5P4K alpha inh	FEN1 inhibitor	PGK inhibitor	Tb PFK inh-1	Tb PFK KinaseGlo	Tb PFK inh-2
Oc1ccc2[nH]cc(CCCCN3CC=C(c4ccccc4)CC3)c2c1	.	23%[56.1 µM]	.	.	.	.	.	.
CN1C(=O)/C(=C\c2ccc(N3CCCCC3)o2)C(=O)NC1=S	-18%	-6%	-3	6%	-10%	-3%	.	.
CCCCCCC(C)(C)c1cc(OC)c2c(c1)OC(C)(C)[C@@H]1CC=C(C)C[C@@H]21	.	9%	.	.	.	.	.	.
CC1O[C@@H](O[C@@H]2C(O)C[C@H](O[C@@H]3C(O)C[C@@H](OC4CC[C@@]5(C)C6CC[C@]7(C)C(C8=CC(=O)OC8)CC[C@@]7(O)C6CC[C@@H]5C4)OC3C)OC2C)CC(O)[C@H]1O (some centres undefined)	.	-5%[56.1 µM]	.	.	.	.	.	.
COc1ccc2c(c[n+](C)c3c4cc5c(cc4ccc23)OCO5)c1OC	.	15%	.	?	.	.	.	.
O=C(Cn1cnc([N+](=O)[O-])c1)Nc1ccc(F)c(Cl)c1	1%	.	-3	-23%	5%	24µM*	7.6µM*	11µM*
O=C(Cc1ccc(Br)cc1)Nc1cccc(S(=O)(=O)N2CCOCC2)c1	-10%	0%	19	-13%	-8%	?	?	?
CN(C)C(CSC(N)=O)CSC(N)=O	.	17%	.	.	.	.	.	.
O=C(Cc1cccc2ccccc12)Nc1cc(C(=O)O)cc(C(=O)O)c1	3%	8%	3	24%	-1%	8.5µM*	1.9µM*	?
O=C(O)CCNC(=O)c1ccc(NC(=O)Cc2ccc(Cl)cc2)cc1	4%	0%	-6	1%	-8%	?	?	?
Cc1cccc(NC(=O)N2CCCC2)c1	7%	-5%	-2	-2%	.	2%	.	.
O=C(NC(=O)c1c(F)cccc1F)Nc1ccc(Cl)cc1	.	2%	.	.	.	.	.	.

Screening data: PubChem BioAssay, National Center for Advancing Translational Sciences (NCATS)
